Results on eight compounds are retold here after PubChem BioAssay (Tox21).

Results filed as inconclusive are left out. Activity calls are given as the source filed them. Unless noted, the call rests on the fitted dose curve; in most records, active means well fitted curve in the direction sought with a large enough effect in the repeat runs; inconclusive means weak or mixed curves; inactive means no such curve, though single readings can be large; an effect the other way counts as inactive or inconclusive.

Test [1] addresses Peroxisome proliferator-activated receptor delta (Homo sapiens) (UniProt Q03181). As to the kind of experiment: qHTS assay to identify small molecule agonists of the peroxisome proliferator-activated receptor delta (PPARd) signaling pathway (AID 743212; calls by dose curve). The conditions noted are these: HEK293H PPARd-UAS-bla, beta-lactamase FRET ratio, 17 h; series mostly up to 62.6 µM. The essentials:
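Beta-lactamase reporter readout: a ratiometric FRET signal from the LiveBLAzer substrate after 2 h at room temperature. Compound exposure at 37 °C in PPARδ-bla HEK293H cells driven by an upstream activator sequence.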

Test [2] shares this target. Description: qHTS assay to identify small molecule antagonists of the peroxisome proliferator-activated receptor delta (PPARd) signaling pathway (AID 743215; active means well fitted inhibition curve with a large enough effect in the signal ratio in the repeat runs, not every such curve was filed as active; the % refers to the signal ratio;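 further: cells stimulated with agonist L165041 at 300 nM final during compound exposure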). The conditions noted are these: HEK293H PPARd-UAS-bla, beta-lactamase FRET ratio, antagonist, 17 h; series mostly up to 62 µM. In a few lines:
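Plated HEK293H PPARd-bla cells rested 5 h at 37 C and 5% CO2. Compound, then agonist L165041 at 300 nM final, was added; 17 h at 37 C followed. Substrate loading, 2 h room temperature, fluorescence measured.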

Test [3] in a line: qHTS assay to identify small molecule agonists of the farnesoid-X-receptor (FXR) signaling pathway - cell viability counter screen (AID 743218). Further: nearly all actives have a fitted effect of over 45% in size. Further: potency means the concentration at half of the fitted maximal effect. The conditions noted are these: FXR-bla HEK293T viability, CellTiter-Glo luminescence, 16 h; series mostly up to 62.6 µM. The essentials: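 Viability of FXR-bla HEK 293T cells is measured by ATP-based CellTiter-Glo luminescence following 16 h compound treatment at 37 C and a prior 2 h room-temperature beta-lactamase substrate step.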

The nature of test [4]: qHTS assay to identify small molecule antagonists of the farnesoid-X-receptor (FXR) signaling pathway - cell viability counter screen (AID 743221; active means well fitted cell-killing curve with a large enough effect in the repeat runs, not every such curve was filed as active; further: nearly all actives have a fitted effect of over 50% in size; further: potency means the concentration at half of the fitted maximal effect). To be noted: FXR-bla HEK293T viability, CellTiter-Glo luminescence, 16 h; series mostly up to 62.6 µM. The essentials: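 Cytotoxicity counter screen run in the FXR-bla reporter wells: HEK 293T cells exposed to compound with 50 uM (final) chenodeoxycholic acid for 16 h, 37 C, then viability measured by CellTiter-Glo luminescence after 30 min, room temperature.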

Test [5] addresses Vitamin D3 receptor (Homo sapiens) (UniProt P11473). Description: qHTS assay to identify small molecule agonists of the vitamin D receptor (VDR) signaling pathway (AID 743222; calls by dose curve). To be noted: HEK293T VDR-UAS-bla, beta-lactamase FRET ratio, 16 h; series mostly up to 63.5 µM. The essentials: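 Fluorescence from cleaved LiveBLAzer B/G FRET substrate served as readout. VDR-bla cells had been treated 16 h at 37C with test compounds in DMSO, following a 4 h settling period, and substrate was loaded for 2 h at RT.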

A short description of test [6]: qHTS assay to identify small molecule agonists of the vitamin D receptor (VDR) signaling pathway - cell viability counter screen (AID 743224). Further: nearly all actives have a fitted effect of over 50% in size. Further: potency means the concentration at half of the fitted maximal effect. To be noted: VDR-bla HEK293T viability, CellTiter-Glo luminescence, 16 h; series mostly up to 62.6 µM. In a few lines: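 Compounds were pin-transferred onto VDR-bla cells plated 4 h earlier; following 16 h incubation at 37C, cell viability was quantified by CellTiter-Glo luminescence after 30 min at room temperature.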

Test [7] is described as follows: qHTS assay to identify small molecule antagonists of the vitamin D receptor (VDR) signaling pathway - cell viability counter screen (AID 743225). Further: nearly all actives have a fitted effect of over 50% in size. Further: potency means the concentration at half of the fitted maximal effect. To be noted: VDR-bla HEK293T viability, CellTiter-Glo luminescence, 16 h; series mostly up to 61 µM. In a few lines:
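Cytotoxicity counter screen read by CellTiter-Glo luminescence (30 min, room temperature) in the same wells as the VDR-bla antagonist readout. HEK 293T VDR-UAS-bla cells had 16 h at 37C with compound and 3 nM (final) 1-alpha,25-dihydroxyvitamin D3, then 2 h with FRET substrate.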

Test [8] is described as follows: qHTS assay to identify small molecule agonists of the NFkB signaling pathway (AID 1159509; active means well fitted curve in the direction sought with a large enough effect in the signal ratio in the repeat runs, not every such curve was filed as active; the % refers to the signal ratio). The conditions noted are these: NFkB-bla ME-180 cells, beta-lactamase FRET ratio, 5 h; series mostly up to 61 µM. In a few lines: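 Agonist activity was read as beta-lactamase-driven FRET change (460 and 530 nm emission, 405 nm excitation) following 1.5 hr substrate loading at room temperature. Beforehand, ME-180 NFkB-bla reporter cells were treated with compounds for 5 hr at 37 C.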

Test [9] is described as follows: qHTS assay to identify small molecule agonists of the NFkB signaling pathway - cell viability counter screen (AID 1159515; calls by dose curve; further: nearly all actives have a fitted effect of over 55% in size). The conditions noted are these: NFkB-bla ME-180 viability, CellTiter-Glo luminescence, 5 h; series mostly up to 61 µM. In a few lines: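 Parallel cytotoxicity counter screen in ME-180 cells carrying an NFkB-response-element beta-lactamase reporter, 2,000 cells/well. Compound exposure lasted 5 hr at 37 C, 5% CO2. Cell viability was quantified by CellTiter-Glo luminescence.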

Test [10] is described as follows: qHTS assay to identify small molecule agonists of the endoplasmic reticulum stress response signaling pathway (AID 1159516; active means well fitted activation curve with a large enough effect in the signal ratio in the repeat runs, not every such curve was filed as active; the % refers to the signal ratio). The conditions noted are these: ESRE-bla HeLa, ER stress beta-lactamase reporter, 5 h; series mostly up to 61 µM. The essentials: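 Using a HeLa line with an ESRE-driven beta-lactamase gene, agonist activity was measured by FRET substrate fluorescence (460 and 530 nm emission) after cells were treated with compounds for 5 hr at 37 C and 5% CO2.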

The nature of test [11]: qHTS assay to identify small molecule antagonists of the retinoid-related orphan receptor gamma (ROR-gamma) signaling pathway - cell viability counter screen (AID 1159520). Further: nearly all actives have a fitted effect of over 50% in size. To be noted: Tet-on RORgamma CHO cells viability, ATP luminescence, 16 h; series mostly up to 92.4 µM. In a few lines: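 Cytotoxicity was read from cellular ATP (CellTiter-Glo luminescence) after 16 hr at 37 C with 1 uM doxycycline induction. The inducer was added 2 hr after compound transfer to Tet-on ROR gamma CHO cells.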

Test [12] in a line: qHTS assay to identify small molecule agonists of the AP-1 signaling pathway - cell viability counter screen (AID 1159525; calls by dose curve; further: nearly all actives have a fitted effect of over 55% in size). The conditions noted are these: ME-180 AP-1-bla cells viability, ATP luminescence, 5 h; series mostly up to 76.8 µM. In a few lines:
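Intracellular ATP by Cell Titer Glo luminescence (30 min, RT) in the same ME-180 AP-1-bla wells after the 5 h compound exposure at 37 °C. Normalised to tetra n-octyl ammonium bromide and DMSO controls.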

The nature of test [13]: qHTS assay to identify small molecule agonists of the AP-1 signaling pathway (AID 1159526; calls by dose curve). To be noted: ME-180 (cervical carcinoma) AP-1-bla reporter, beta-lactamase FRET ratio, 5 h; series mostly up to 76.8 µM.
A short description of test [14]: qHTS assay to identify small molecule agonists of the peroxisome proliferator-activated receptor delta (PPARd) signaling pathway - cell viability counter screen (AID 743211). Further: nearly all actives have a fitted effect of over 55% in size. Further: potency means the concentration at half of the fitted maximal effect. The conditions noted are these: PPARd-bla HEK293H viability, CellTiter-Glo luminescence, 17 h; series mostly up to 62.6 µM. The essentials:
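Viability was measured as CellTiter-Glo luminescence (30 min, room temperature) in the same wells as the beta-lactamase readout. GeneBLAzer PPARd UAS-bla HEK293H cells received compound after 5 h plating and were incubated 17 h at 37 C.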

The nature of test [15]: qHTS assay to identify small molecule antagonists of the peroxisome proliferator-activated receptor delta (PPARd) signaling pathway - cell viability counter screen (AID 743213). Further: nearly all actives have a fitted effect of over 50% in size. Further: potency means the concentration at half of the fitted maximal effect. The conditions noted are these: PPARd-bla HEK293H viability, CellTiter-Glo luminescence, 17 h; series mostly up to 62 µM. In a few lines: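 PPARd-bla HEK293H cells were treated with compounds plus agonist L165041 (300 nM final) for 17 h at 37 C. Viability was then read in the same wells by CellTiter-Glo luminescence after 30 min at room temperature.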

The target of test [16] is Vitamin D3 receptor (Homo sapiens) (UniProt P11473). Description: qHTS assay to identify small molecule antagonists of the vitamin D receptor (VDR) signaling pathway (AID 743223; active means well fitted inhibition curve with a large enough effect in the signal ratio in the repeat runs, not every such curve was filed as active; the % refers to the signal ratio). The conditions noted are these: VDR-UAS-bla HEK293T, beta-lactamase FRET ratio, 16 h; series mostly up to 61 µM. The essentials: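 Antagonist mode: compound added to VDR-bla cells alongside agonist 1alpha,25-dihydroxyvitamin D3 (3 nM final), incubation 16 h at 37C. Read-out is LiveBLAzer FRET fluorescence, 2 h at room temperature.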
Vitamin D3 receptor (Homo sapiens), sequence (P11473 whole entry, looked up): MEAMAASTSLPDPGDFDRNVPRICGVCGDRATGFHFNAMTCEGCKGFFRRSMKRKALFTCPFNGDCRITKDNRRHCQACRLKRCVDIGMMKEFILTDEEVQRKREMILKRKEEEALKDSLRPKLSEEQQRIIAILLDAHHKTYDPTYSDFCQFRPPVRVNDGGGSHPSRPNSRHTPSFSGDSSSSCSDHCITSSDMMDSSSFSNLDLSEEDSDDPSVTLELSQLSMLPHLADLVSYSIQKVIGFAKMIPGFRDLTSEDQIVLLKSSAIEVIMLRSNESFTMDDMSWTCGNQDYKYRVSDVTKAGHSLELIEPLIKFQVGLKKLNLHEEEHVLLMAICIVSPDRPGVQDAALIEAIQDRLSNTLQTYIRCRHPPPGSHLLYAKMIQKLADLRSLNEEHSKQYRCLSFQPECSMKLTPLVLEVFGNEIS

The target of test [17] is Bile acid receptor (Homo sapiens) (UniProt Q96RI1). As to the kind of experiment: qHTS assay to identify small molecule agonists of the farnesoid-X-receptor (FXR) signaling pathway (AID 743220; active means well fitted activation curve with a large enough effect in the signal ratio in the repeat runs, not every such curve was filed as active; the % refers to the signal ratio). To be noted: HEK293T FXR-UAS-bla, beta-lactamase FRET ratio, 16 h; series mostly up to 62.6 µM. The essentials: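 FXR-UAS-bla HEK 293T cells carrying a UAS-driven beta-lactamase reporter were plated for 5 h at 37C/5% CO2, then exposed to DMSO-dissolved Tox21 10K compounds for 16 h at 37C. A LiveBLAzer B/G FRET substrate was loaded for 2 h at room temperature before fluorescence reading.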
Bile acid receptor (Homo sapiens), sequence (Q96RI1 whole entry, looked up): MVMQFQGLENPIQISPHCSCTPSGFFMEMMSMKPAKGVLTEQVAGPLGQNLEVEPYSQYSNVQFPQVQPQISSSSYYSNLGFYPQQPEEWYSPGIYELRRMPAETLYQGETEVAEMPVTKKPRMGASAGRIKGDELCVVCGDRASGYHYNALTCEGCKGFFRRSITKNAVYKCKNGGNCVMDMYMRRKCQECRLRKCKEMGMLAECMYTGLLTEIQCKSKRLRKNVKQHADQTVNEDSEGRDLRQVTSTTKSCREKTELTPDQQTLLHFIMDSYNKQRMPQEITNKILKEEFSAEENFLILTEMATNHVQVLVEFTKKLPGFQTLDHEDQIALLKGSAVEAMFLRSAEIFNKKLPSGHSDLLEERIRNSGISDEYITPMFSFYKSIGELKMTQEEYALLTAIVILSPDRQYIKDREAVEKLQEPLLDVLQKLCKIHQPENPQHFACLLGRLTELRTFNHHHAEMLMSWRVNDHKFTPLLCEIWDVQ

Test [18] deals with Nuclear receptor ROR-gamma (Homo sapiens) (UniProt P51449). Description: qHTS assay to identify small molecule antagonists of the retinoid-related orphan receptor gamma (ROR-gamma) signaling pathway (AID 1159521). The conditions noted are these: Tet-on RORgamma CHO cells, RORE-luciferase, 16 h; series mostly up to 92.4 µM. The essentials: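 Antagonist read-out: drop in luminescence (ONE-Glo) from an RORE-LUC reporter in CHO cells with doxycycline-inducible ROR-gamma; 2 hr compound pretreatment, 1 uM doxycycline, 16 hr incubation at 37 C.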

Peroxisome proliferator-activated receptor delta (Homo sapiens), sequence (Q03181 whole entry, looked up): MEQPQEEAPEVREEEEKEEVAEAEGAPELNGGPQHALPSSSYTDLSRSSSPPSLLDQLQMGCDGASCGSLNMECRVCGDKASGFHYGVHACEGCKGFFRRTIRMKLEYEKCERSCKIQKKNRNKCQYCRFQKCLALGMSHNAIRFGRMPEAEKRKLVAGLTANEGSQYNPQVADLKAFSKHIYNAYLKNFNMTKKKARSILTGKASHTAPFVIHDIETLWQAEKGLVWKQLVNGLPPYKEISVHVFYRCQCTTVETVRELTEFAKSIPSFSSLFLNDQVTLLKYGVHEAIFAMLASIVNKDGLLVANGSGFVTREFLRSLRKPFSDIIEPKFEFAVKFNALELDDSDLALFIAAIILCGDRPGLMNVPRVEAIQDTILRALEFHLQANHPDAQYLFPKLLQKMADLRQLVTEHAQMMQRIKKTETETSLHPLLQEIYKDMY

In the case of `O=C1OCCN1/N=C/c1ccc([N+](=O)[O-])o1`, the Potency entry in [1], in test [2], in test [3], in test [4], in [6] and in test [7] was “inactive” throughout. The Potency result in [11] is “inactive”. In addition, the result in test [5], in test [8], in test [9], in [10], in test [12] and in test [13] was inactive.
Consider `CNCCCC1c2ccccc2C=Cc2ccccc21`, for which the Potency was 10.6 µM (active) in [14], 23.7 µM (active) in test [15], 23.7 µM (active) in test [3] and 29.8 µM (active) in test [6]. In addition, the outcome in test [16], in test [8], in test [9], in test [10], in test [12] and in test [13] was inactive. Besides, in [11], the Potency result was “inactive”.
For the compound `CCOC(=O)N1CCC(n2c(=O)[nH]c3cc(Cl)ccc32)CC1`, the Potency entry in test [14], in test [15], in [3], in [4], in [6] and in [7] was “inactive” throughout. In addition, in [11], the Potency entry is “inactive”. For the same compound, the outcome in [16], in test [8], in test [9], in test [10], in [12] and in test [13] was inactive.
Turning to `O=C(CCCN1CCN(c2ccc(F)cc2)CC1)NC1c2ccccc2CSc2ccccc21` (stereo not given), the Potency entry in test [1] and in test [17] was “inactive” each time. For the same compound, the Potency is 8.41 µM (active) in test [15]; 10.6 µM (active) in test [3]; 26.6 µM (active) in test [4]; 13.3 µM (active) in test [6]; 23.9 µM (active) in [7]; 13.3 µM (active) in test [18]. Besides, the result in test [8], in test [9], in [10], in test [12] and in test [13] was inactive.
On to `O=C(NCCCN1CCOCC1)c1ccc(Cl)cc1`, for which the Potency entry in test [14], in test [1], in [15], in test [2], in [3] and in test [4] was “inactive” each time. Also, the Potency entry in test [6], in [7] and in [11] was “inactive” in each case. In addition, the result in test [5], in test [16], in test [8], in [9], in [10] and in [12] was inactive. The outcome in test [13] was inactive.
As to `Oc1cc(O)c(Cl)cc1Cl`, the Potency result in test [1], in test [15], in [3], in [17], in test [4] and in [6] was “inactive” in each case. Also, in test [11], the Potency result is “inactive”. Also, the outcome in [5], in test [16], in test [8], in test [9], in test [10] and in test [12] was inactive. The result in test [13] was inactive.
Consider `COc1cc2c(N3CCN(C(=O)Nc4ccc(OC(C)C)cc4)CC3)ncnc2cc1OCCCN1CCCCC1`, for which the Potency entry in test [3], in test [4], in [6], in [7] and in [11] was “inactive” each time. Besides, the outcome in [5], in test [8], in test [9], in test [10], in [12] and in test [13] was inactive.
Regarding `O=C(O)c1ccccc1NCCc1ccccc1`, the Potency entry in test [14], in [1], in test [15], in [2], in test [4] and in test [6] was “inactive” throughout. The Potency result in test [7] and in test [11] was “inactive” each time. Besides, the outcome in test [16], in test [8], in test [9], in test [10], in test [12] and in [13] was inactive.
